Reference: PubChem BioAssay AID1903 (Southern Research Specialized Biocontainment Screening …, 2009)
The whole screen tested about 310,000 compounds, of which about 1,200 (0.39%) were called active. No rule for the calls is given here. Only a sample is shown. Measured potencies and affinities stand elsewhere.

Molecular target: Large T antigen (Simian virus 40) (UniProt P03070)
Test: TAg ATPase/helicase activity blockers – biochemical (AID 1903)
Settings: SV40 large T antigen ATPase/helicase inhibition assay; at 20 µM; active compounds read high

Sequence of Large T antigen (Simian virus 40) (P03070 whole entry, looked up): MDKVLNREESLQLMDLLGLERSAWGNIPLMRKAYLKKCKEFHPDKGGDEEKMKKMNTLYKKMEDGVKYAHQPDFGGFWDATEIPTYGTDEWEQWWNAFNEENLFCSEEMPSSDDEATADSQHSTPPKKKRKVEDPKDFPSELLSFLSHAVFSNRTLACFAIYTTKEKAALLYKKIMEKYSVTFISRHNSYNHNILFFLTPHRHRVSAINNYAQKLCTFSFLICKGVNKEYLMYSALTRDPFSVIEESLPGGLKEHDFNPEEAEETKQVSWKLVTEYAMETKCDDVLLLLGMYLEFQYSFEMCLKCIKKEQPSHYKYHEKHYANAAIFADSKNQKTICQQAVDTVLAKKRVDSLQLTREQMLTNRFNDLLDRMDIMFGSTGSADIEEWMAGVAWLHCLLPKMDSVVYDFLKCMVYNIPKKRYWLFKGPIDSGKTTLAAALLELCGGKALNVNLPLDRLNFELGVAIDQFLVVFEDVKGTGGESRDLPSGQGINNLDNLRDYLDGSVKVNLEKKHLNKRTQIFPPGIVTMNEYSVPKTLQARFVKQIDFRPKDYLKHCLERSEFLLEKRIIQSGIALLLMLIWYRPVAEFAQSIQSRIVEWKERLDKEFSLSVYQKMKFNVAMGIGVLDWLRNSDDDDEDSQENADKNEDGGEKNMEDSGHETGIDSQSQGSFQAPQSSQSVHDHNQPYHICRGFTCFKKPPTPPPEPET

inhibition, inactive:
NC1=NC(=O)CC(C(=O)NCCc2ccccc2)S1 (stereo unspecified) 13.9%
C/C(Nc1ccc(Cl)cc1)=C(/C#N)C(N)=O -6.59%
N#CC(C(=O)Nc1ccc(Cl)cc1)=C1Nc2ccccc2N1 -0.845%
CCc1cc(C(=O)c2ccccc2OC)c(N)s1 12.7%
COC(=O)/C=C/c1ccc2c(c1)OCO2 -5.42%
CCCCOC(=O)/C=C/c1ccc(OC(=O)OC)c(OC(=O)OC)c1 15.3%
CCOc1ccc(NC(=S)N(Cc2ccc(Cl)cc2)Cc2ccco2)cc1 2.54%
O=C(CS(=O)(=O)Cc1ccccc1)N1CCc2ccccc2C1 9.06%
O=C1N=C(N2CCN(c3ccccc3)CC2)S/C1=C/c1ccco1 12.4%
O=C1N=C(N2CCN(c3ccccc3)CC2)S/C1=C\c1ccco1 31.4%
O=C1N=C(N2CCCC2C(=O)O)S/C1=C\c1ccco1 (stereo unspecified) 3.04%
O=C(CN1C(=O)S/C(=C\c2ccc(O)cc2)C1=O)c1ccccc1 16.6%
CCCSC1=N/C(=C\C=C\c2ccco2)C(=O)S1 73%
NN1C(=O)/C(=C\c2ccco2)SC1=S 45.2%
Cc1ccc(N=C2NC(=O)/C(=C/C=C/c3ccco3)S2)cc1 21.2%
O=C1/C(=C\c2ccc(O)cc2)SC(=S)N1Cc1ccccc1 7.6%
COc1ccccc1-c1noc(CCCC(=O)NC2CCCCC2)n1 29.8%
Cc1cc(C=O)c(C)n1-c1ccc(N2CCOCC2)c([N+](=O)[O-])c1 5.88%
O=C(COC(=O)c1nc(Cl)ccc1Cl)NCCc1ccccc1 -0.66%
CCc1ccc(/C=C2/Sc3ccccc3N(CC(=O)NCC3CCCO3)C2=O)cc1 (stereo unspecified) 3.57%
Cc1ccc(NC(=O)N2CCC(C(=O)c3ccc(F)cc3)CC2)cc1 3.7%
CCOC(=O)Cn1c(=NC(=O)CN2C(=O)CCC2=O)sc2cc(S(N)(=O)=O)ccc21 11.6%
COc1ccc(C(CNc2ccc(S(=O)(=O)N3CCCC3)cc2[N+](=O)[O-])N2CCCC2)cc1 (stereo unspecified) 0.85%
O=C(C1CCCN(Cc2ccccc2F)C1)N1CCCC1 (stereo unspecified) -1.92%
CC1CN(c2nc3c(c(=O)n(C)c(=O)n3C)n2Cc2c(Cl)cccc2Cl)CC(C)O1 (stereo unspecified) -0.38%
CN(C)S(=O)(=O)c1cccc(NC(=O)COC(=O)COc2ccccc2[N+](=O)[O-])c1 8.43%
CC(=O)C1=C(C)Nc2ncnn2C1c1cccc(Br)c1 (stereo unspecified) 4.82%
Cn1c(C(=O)NCCOc2ccccc2Cl)cc(=O)n(C)c1=O 3.15%
CC(C)(O)[C@H]1Cc2cc3ccc(=O)oc3cc2O1 -9.56%
COc1cc2c(cc1/C=C/C(=O)O)OC(C)C2 (stereo unspecified) -5.46%
CCCc1ccc(S(=O)(=O)N/N=C\c2ccc3c(c2)OCO3)cc1 10.3%
Cc1ccc(S(=O)(=O)NCC(=O)Nc2cccc([N+](=O)[O-])c2)cc1 1.03%
Cc1onc(-c2c(Cl)cccc2Cl)c1/C(N)=N/OC(=O)C(C)(C)C 7.65%
CCC(C)/C=C/C1=CC2=C(Cl)C(=O)C3(C)OC(=O)C(C(=O)C(C)C(C)O)C3C2=CO1 (stereo unspecified) 12.9%
COC(=O)CCC(=O)OC1(C)C(=O)C2=COC(c3ccc(OC)cc3)=CC2=C(Br)C1=O (stereo unspecified) 50.8%
CC[C@H](C)/C=C(C)/C=C/C1=CC2=CC(=O)[C@]3(C)OC(=O)[C@@H](C(C)=O)[C@@H]3C2=CO1 18%
O=C(CSc1nc(-c2ccccc2)c(-c2ccccc2)o1)N1CCOCC1 4.01%
O=C(CNC(=O)c1ccc(Cl)cc1Cl)OCc1nnc(-c2ccccc2)o1 15.1%
CC1(C)CC(=O)c2sc(NC(=O)C3COc4ccccc4O3)nc2C1 (stereo unspecified) 4.75%
O=C(C1CCN(S(=O)(=O)c2cccs2)CC1)N1CCCCC1 13.9%
Cc1cc(C)c2c(CN3CCCCC3)cc(=O)oc2c1 20.4%
Cc1cc(C)c2c(CN3CCN(C)CC3)cc(=O)oc2c1 -0.86%
COC1CCN(C(=O)CC2C(=O)NCCN2CC(C)(C)C)CC1 (stereo unspecified) -3.7%
O=C(CC12CC3CC(CC(C3)C1)C2)Nc1nncs1 12.5%
COc1ccc(NC(=O)CCc2c(C)nc3nc(C)nn3c2C)cc1 -3.06%
O=C(c1cc2ccccc2oc1=O)N1CCN(S(=O)(=O)c2ccccc2)CC1 18.2%
O=C1NC(=S)N/C1=C/c1cc2c(cc1[N+](=O)[O-])OCO2 3%
O=C1NN(c2ccccc2)C(=O)/C1=C\c1ccc2c(c1)OCO2 18%
O=C(CCN1C(=O)/C(=C/C=C/c2ccccc2)SC1=S)Nc1nc2ccccc2s1 9.79%
Cc1ccccc1NC(=O)c1ccc2c(c1)CCN2S(C)(=O)=O 11.3%
CCC(C)n1c(SCC(=O)/C(C#N)=C(\C)N)nc2ccccc2c1=O (stereo unspecified) 7.34%
C/C(=C\c1ccccc1)C(=O)Nc1nc2ccc([N+](=O)[O-])cc2s1 8.41%
Cc1ccc(/C=N/n2c(C)nnc2C)cc1 19.4%
CC(=C/c1ccccc1)/C=N/n1c(-c2ccncc2)n[nH]c1=S 19%
CC(/C=N/n1c(-c2cccnc2)n[nH]c1=S)=C\c1ccco1 31.8%
S=c1[nH]nc(-c2ccncc2)n1/N=C/c1cccc(Cl)c1 29.1%
S=c1[nH]nc(-c2ccco2)n1/N=C/c1ccc(Cl)cc1 31%
S=c1[nH]nc(-c2n[nH]c3c2CCC3)n1/N=C/C=C/c1ccccc1 20.8%
Clc1ccccc1CN1CCN(/N=C/C=C/c2ccco2)CC1 15.9%
Cc1cccc(/C=N/n2c(C)nnc2C)c1 10.3%
COC(=O)c1cn(NC(=O)CC2CCCCC2)c(=O)c2ccccc12 1.58%
O=c1[nH]cnc2onc(-c3ccc(F)cc3)c12 34%
O=[N+]([O-])c1cccc2nc(-c3ccccc3)c(-c3ccccc3)nc12 1.39%
CCCCOc1ccc(C(=O)NCc2ccccn2)cc1 -4.84%
COc1ccc(C(=O)NC(=S)NC(C)c2ccccc2)cc1 (stereo unspecified) 5.22%
Cc1ccc(C)c(N2CCN(CCCNC(=O)CCn3c(=O)c4cccn4c4cccnc43)CC2)c1 15.1%
Cc1cc(C(C)(C)C)ccc1OCC(=O)N/N=C\c1c(C)n(C)n(-c2ccccc2)c1=O -3.36%
COc1ccc(CN2CCC(n3nccc3NC(=O)CCOc3ccccc3)CC2)cc1C 5.92%
O=C(NCc1ccco1)c1csc2c1CCCCC2 1.56%
Cc1cc(C)cc(CSCC(=O)N/N=C/c2ccc(OCC(=O)NCc3ccco3)cc2)c1 10.9%
CC(/C=N/n1c(-c2ccco2)n[nH]c1=S)=C\c1ccco1 28.2%
Cc1ccsc1/C=N/n1c(-c2ccncc2)n[nH]c1=S 25.6%
Cc1ccsc1/C=N/n1c(-c2ccccc2)n[nH]c1=S 18.6%
CC(/C=N/n1c(-c2ccc(Cl)cc2)n[nH]c1=S)=C\c1ccco1 22.6%
CC(/C=N/n1c(-c2ccc(C)cc2)n[nH]c1=S)=C\c1ccco1 19.5%
CC(/C=N/n1c(-c2ccccc2)n[nH]c1=S)=C\c1ccco1 33.1%
CCOc1ccccc1NC(=S)NCCc1ccc(F)cc1 2.66%
O=C(CS(=O)(=O)c1ccc(F)cc1)Nc1nnc(-c2cccs2)o1 28.3%
COc1ccc(OC(=O)COc2ccc(Cl)cc2)cc1 21.7%
Cc1cccc(NC(=S)N2CCN(c3ccccn3)CC2)c1 7.16%
COC(=O)C1=NNC2(C)C(=O)N(c3ccc(C)cc3)C(=O)C12 (stereo unspecified) 1.54%
Cc1cc(C(C)C)n2c(nc3ccccc32)c1C#N 3.46%
CCc1c(C)c(C#N)c2nc3ccccc3n2c1Cl -5.75%
CCc1ccc(N(C(=O)CNC(=O)c2ccco2)C(C(=O)NC2CCCC2)c2cccnc2)cc1 (stereo unspecified) 12.2%
COc1ccc(/C=C2/SC(=S)N(CCCC(=O)Nc3ccc(O)cc3)C2=O)cc1 5.12%
O=C1ON=C(c2ccccc2)/C1=C/c1ccco1 36.5%
COc1cc(/C=C2\C(=O)ON=C2c2ccccc2)cc(OC)c1OC 9.78%
O=C1ON=C(c2ccccc2)/C1=C/c1cccnc1 1.23%
COc1ccc(/C=C2\C(=O)ON=C2c2ccccc2)cc1 72.8%
O=C1ON=C(c2ccc(Cl)cc2)/C1=C/c1ccc(O)cc1 34.8%
COc1cc(/C=C2\C(=O)ON=C2c2ccccc2)cc(Cl)c1O 32.2%
O=C1ON=C(c2ccccc2)/C1=C/c1ccccc1 48.5%
O=C1ON=C(c2ccccc2)/C1=C/c1ccc(O)cc1 48%
CCc1ccc(C(=O)OCC(=O)NCCNC(=O)COC(=O)c2ccc(CC)cc2)cc1 4.49%
CCC(C)[C@H](N)c1cn([C@@H](Cc2ccc(O)cc2)C(=O)N2CCNCC2)nn1 (stereo partly specified) 3.28%
NC(=O)C1CCN(C(=O)Cc2ccc([N+](=O)[O-])cc2)CC1 21.5%
